# In the library only some 2.4% were active in any assay of this set; here they are far more common.
# D2 PAM-1: HTS Assay for Positive Allosteric Modulators of the Human D2 Dopamine Receptor: Primary Screen for Potentiators; HEK293 T-REx D2, calcium flux, EC20 dopamine potentiation; hit rate 0.34% among 340,000; AID 485347, 2010; potentiation, % at 10 µM;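 active means potentiation over 3 SD above the plate norm, cut at about 30% in these data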; further: 0% is about no effect
# Target sequence (P14416 whole entry, looked up): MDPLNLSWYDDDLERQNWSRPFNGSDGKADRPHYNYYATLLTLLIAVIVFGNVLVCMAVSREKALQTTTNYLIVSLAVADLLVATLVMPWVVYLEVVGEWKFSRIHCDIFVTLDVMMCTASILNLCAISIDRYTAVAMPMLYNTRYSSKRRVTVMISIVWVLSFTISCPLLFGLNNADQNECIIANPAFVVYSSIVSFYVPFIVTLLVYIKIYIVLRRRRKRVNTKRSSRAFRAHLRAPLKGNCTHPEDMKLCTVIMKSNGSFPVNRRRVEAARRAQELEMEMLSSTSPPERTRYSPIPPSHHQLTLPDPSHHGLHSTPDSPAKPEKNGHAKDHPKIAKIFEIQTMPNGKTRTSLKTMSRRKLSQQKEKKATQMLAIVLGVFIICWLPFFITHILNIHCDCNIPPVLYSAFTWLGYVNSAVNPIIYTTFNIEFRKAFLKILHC
#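 Cells plated with tetracycline inducer and held overnight at 30 C; calcium dye loaded 30–90 min at room temperature; baseline taken, compound added and read 180 s; EC20 dopamine then added and read 180 s.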
# D2 ag-1: Beta-Arrestin HTS for Positive Allosteric Modulators of the Human D2 Dopamine Receptor: Agonists | AID 624465, 2012 | hit rate 0.084% among 360,000 | D(2) dopamine receptor (Homo sapiens), P14416 | DiscoveRx PathHunter D2 beta-arrestin, luminescence, 90 min; 100% = 57 uM dopamine signal | activation, % (concentration not given with the values); in the data active means activation above about 40%; inconclusive means between about 15% and that limit
#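 Agonist mode: compounds alone added to overnight-plated D2 PathHunter cells for 90 min at 37 C, with 57 uM final dopamine (EC100) defining full response. Beta-arrestin recruitment detected by chemiluminescent reagent, read after 1 h at ambient temperature.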
# D2 ag-2: HTS Assay for Allosteric Agonists of the Human D2 Dopamine Receptor: Primary Screen for Agonists; D(2) dopamine receptor (Homo sapiens), P14416; HEK293 T-REx D2 cells, calcium flux agonist mode; activation, % at 2 µM; hit rate 0.53% among 340,000; AID 485358, 2010;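 active means activation over 3 SD above normal in the single-dose calcium agonist read, cut at about 30% in these data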; further: 0% is about no effect
#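 Tetracycline-induced HEK293 T-REx cells with force-coupled D2 receptor, plated overnight at 30 C, loaded with no-wash calcium dye. After a 10 s baseline, compound was pin-added and calcium flux read kinetically for 180 s; calcium rises flagged agonists.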
# D2 antag: HTS Assay for Allosteric Antagonists of the Human D2 Dopamine Receptor: Primary Screen for Antagonists. D(2) dopamine receptor (Homo sapiens), P14416. HEK293 TREx D2 cells, calcium flux, dopamine EC80. inhibition, % at 10 µM. hit rate 2% among 340,000. AID 485344, 2010; in the data active means inhibition above about 30%; inactive means below that, where a call was filed; further: 0% is about no effect
#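 Calcium flux kinetic readout in an inducible HEK293 TREx D2 line plated overnight at 30 C. After 180 s compound exposure, an EC80 dopamine challenge follows with another 180 s kinetic read to detect antagonism.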
# D2 PAM-2: Beta-Arrestin HTS for Positive Allosteric Modulators of the Human D2 Dopamine Receptor: Potentiators; D(2) dopamine receptor (Homo sapiens), P14416; DiscoveRx D2 beta-arrestin cells, luminescence, 90 min; 100% = 57 uM dopamine signal; potentiation, % (no concentration beside the values); hit rate 0.23% among 360,000; AID 624464, 2012; in the data active means potentiation above about 50%; inconclusive means mostly about 30% to 49%
#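 D2 cells co-treated with compound plus 50 nM dopamine (EC20) for 90 min at 37 deg C to detect potentiation. Beta-arrestin recruitment was read as enzyme-fragment luminescence after 1 h at ambient temperature. Full response was set by 57 uM dopamine.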
# Numbers without * were called inactive; ? = inconclusive; · = no result shown; ! = not confirmed by another sample.
SMILES,D2 PAM-1,D2 ag-1,D2 ag-2,D2 antag,D2 PAM-2
CN(CC(=O)Nc1ccc(OC(F)(F)F)cc1)C(=O)/C=C/c1cc2c(cc1[N+](=O)[O-])OCO2,-22,-3,0,80*,-5
NS(=O)(=O)c1ccc(CNC(=O)CCSCCC(=O)NCc2ccc(S(N)(=O)=O)cc2)cc1,0,-2,-2,33*,-7
CC(=O)N1CCN(C(C)=O)C1c1ccccc1,3,-3,0,-12,-1
COC(=O)c1c(NC(=O)c2nc(SC)ncc2Cl)sc2c1CCCC2,12,·,2,·,·
O=C(COC(=O)CC1SC(N2CCCC2)=NC1=O)Nc1ccc(Br)cc1 (configuration not stated),6,-4,-1,31*,-13
CCOC(=O)c1ccc(NC(=S)N(CCCN2CCCC(C)C2)Cc2cccs2)cc1 (configuration not stated),-32,-3,3,40*,-28
COc1ccc(F)cc1S(=O)(=O)Nc1ccc2c(c1)CCCN2C(=O)c1cccs1,4,·,0,·,·
CCOc1ccc(OCCSc2nc3ccccc3[nH]2)cc1,32*,2,3,9,8
CC(=O)c1sc(NC(=O)c2cc(=O)c3ccccc3o2)nc1C,3,3,0,4,68*
COc1ccc2oc(=O)c(-c3csc(/C(C#N)=C/c4ccc(F)cc4)n3)cc2c1,5,·,1,·,·
CC(C)N(C(=O)CN1C(=O)C(=O)c2ccccc21)c1ccccc1,0,-3,2,36*,-2
O=C(Nc1cccc(C(F)(F)F)c1)Nc1nnc(N2CCCCCC2)s1,·,·,1,·,·
CCOC(=O)c1ccc(N(C(=O)c2ccco2)C(C(=O)NC2CCCC2)c2ccncc2)cc1 (configuration not stated),5,3,0,36*,6
Clc1cc(Cl)c(OCc2nc(-c3ccccn3)no2)cc1Cl,-2,-3,2,-19,-5
CCCCN(C(=O)Cc1cccc(F)c1)c1c(N)n(CCC)c(=O)[nH]c1=O,6,0,2,37*,0
COC(=O)c1cc(S(=O)(=O)N2CCC(c3cc(OC)ccc3OC)C2)c[nH]1 (configuration not stated),83*,3,0,-11,-5
C/C(N)=C(/C#N)C(=O)COC(=O)c1cc(-c2ccc(Br)cc2)nc2ccccc12,-12,7,2,47*,-1
Cc1ccc(F)cc1NC(=O)CCOc1ccccc1,-6,0,-1,32*,-6
NC(=O)CC(NC(=O)Cc1ccc(Br)cc1)c1ccc(NC2CCN(Cc3ccccc3)CC2)c([N+](=O)[O-])c1 (configuration not stated),-2,-2,-1,-5,-44
Cc1ccccc1NC(=O)Cn1nc(-c2ccccc2)nc(Cc2ccccc2)c1=O,7,·,0,·,·
Cc1cc(N2CCOCC2)n2nc(C)c(-c3ccc(Cl)cc3)c2n1,1,-5,1,33*,-4
Oc1cc(-c2ccccc2)c2ccccc2c1,-5,45*,1,-6,30
Cn1nnnc1SCCCNCc1ccccc1OCc1ccccc1F,-28,·,-1,·,·
O=C(NCCNC1CCCCC1)c1ccco1,8,-1,12,5,-7
CC(NC(=O)CCC(=O)Nc1ccccc1O)c1ccccc1 (configuration not stated),·,-3,·,·,-12
SMILES,D2 PAM-1,D2 ag-1,D2 ag-2,D2 antag,D2 PAM-2
COc1ccc(N2CSC(=S)N(c3ccc(OC)cc3)C2)cc1,·,-4,·,·,-7
O=S(=O)(CC(O)(c1ccccc1)c1ccccc1)CC(O)(c1ccccc1)c1ccccc1,·,-1,·,·,-1
COc1ccc(/C=N/NC(=O)c2nnn(-c3nonc3N)c2-c2cccs2)cc1OC,4,5,0,2,5
CCC1Oc2nc(SC)nnc2-c2ccccc2N1C(=O)c1ccccc1 (configuration not stated),0,-3,-1,34*,-7
O=C(CSc1nnnn1Cc1ccccc1)NCCc1ccccc1,-1,-3,-2,32*,2
COc1ccccc1-c1ccc(SCC(=O)NCCc2ccccc2)nn1,-2,-1,-2,48*,-7
OCCOCCN1CCN(C(c2ccccc2)c2ccc(Cl)cc2)CC1 (configuration not stated),-29,-4,2,72*,-36
CC(C)=C1C2CCC1C1C(=O)N(NC(=O)COc3ccc(C(C)(C)C)cc3)C(=O)C21 (configuration not stated),3,-2,0,32*,-9
CC(=O)c1ccc2noc(-c3ccc(Cl)cc3)c2c1,-3,?,-1,-16,?
COc1ccc(CN2C3CCCC2CC(NC(=O)Nc2ccccc2)C3)cc1 (configuration not stated),-24,-5,0,80*,-45
O=C(/C=C/c1ccccc1Cl)NC1CCCCC1,-5,0,0,-9,-6
O=C(NCc1ccccc1CN1CCCC1)c1cccc(S(=O)(=O)N2CCOCC2)c1,-14,-3,0,49*,-35
O=C(Oc1ccc(Cl)c2ccccc12)N1CCCCC1,-2,-2,-1,56*,-14
Cc1cccc(CNC(=O)C2CCC(CNS(=O)(=O)c3ccc4c(c3)CCCC(=O)N4)CC2)c1 (configuration not stated),-10,·,0,·,·
CCC(=O)Oc1ccc2c(=O)c(-c3ccc4ccccc4n3)c(CC)oc2c1C,-2,0,-1,-8,2
CCc1cccc(C)c1NC(=O)CCCn1c(C)c2cnn(-c3ccccc3)c(=O)c2c1C,5,·,0,·,·
Clc1ccccc1OCCCCN1CCCCC1,-28,-5,1,77*,-5
COc1ccc(S(=O)(=O)N2CCOCC2)cc1NC(=O)CN1CCCc2ccccc21,·,0,·,·,-6
COC(=O)c1ccccc1NC(=O)CN1CCN(C23CC4CC(CC(C4)C2)C3)CC1,-24,-3,1,72*,-19
COC(=O)c1ccccc1NC(=O)Nc1cccs1,-7,-2,0,38*,-24
O=C(NCCO)C1(c2ccc(Cl)cc2)CCCC1,3,-2,0,32*,11
CC(C)CCNC(=O)C1CCN(c2nnc(-n3cccc3)s2)CC1,8,-3,1,-7,-3
COc1cccc(-n2cc(CN(C)C(=O)C3CCC(=O)N(C4CC4)C3)cn2)c1 (configuration not stated),·,-3,·,·,-7
C=CC[C@@H](CC(=O)N[C@H](CO)Cc1ccccc1)C(=O)N[C@H](COC(=O)[C@H](CC=C)CC(=O)OC(C)(C)C)Cc1c[nH]c2ccccc12,·,0,·,·,-31
CCOC(=O)N1CCc2c(sc3c2c(=O)n(-c2ccc(Cl)cc2)c(=O)n3CC(C)C)C1,11,·,1,·,·
CC(C(=O)Nc1ccccc1)n1nnc2sc3c(c2c1=O)CCCC3 (configuration not stated),7,·,·,·,·
Cc1cc(=O)nc2c3ccccc3n(C(C)C(=O)Nc3c(F)c(F)c(F)c(F)c3F)n12 (configuration not stated),4,4,0,45*,1
